# Source: article PMC12215968
# Biological target: SERBP1 (UniProt Q8NC51)
# Experiment: cross-linking mass spectrometry
# Settings: TSTO, in cells
# YWHAB, P31946, sequence (P31946 whole entry): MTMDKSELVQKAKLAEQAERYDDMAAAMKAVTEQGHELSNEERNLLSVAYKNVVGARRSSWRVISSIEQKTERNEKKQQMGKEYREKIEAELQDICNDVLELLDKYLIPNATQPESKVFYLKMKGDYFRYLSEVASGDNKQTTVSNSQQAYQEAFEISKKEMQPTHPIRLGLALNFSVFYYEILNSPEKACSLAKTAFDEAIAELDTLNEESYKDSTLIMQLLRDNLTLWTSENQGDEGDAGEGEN
# YWHAG, P61981, sequence (P61981 whole entry): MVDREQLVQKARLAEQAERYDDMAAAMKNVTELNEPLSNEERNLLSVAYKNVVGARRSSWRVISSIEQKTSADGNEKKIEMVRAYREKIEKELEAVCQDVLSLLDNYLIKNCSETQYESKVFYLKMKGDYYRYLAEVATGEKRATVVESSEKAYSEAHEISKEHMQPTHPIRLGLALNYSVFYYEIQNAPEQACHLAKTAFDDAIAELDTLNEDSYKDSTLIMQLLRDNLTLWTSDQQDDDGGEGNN
# YWHAQ, P27348, sequence (P27348 whole entry): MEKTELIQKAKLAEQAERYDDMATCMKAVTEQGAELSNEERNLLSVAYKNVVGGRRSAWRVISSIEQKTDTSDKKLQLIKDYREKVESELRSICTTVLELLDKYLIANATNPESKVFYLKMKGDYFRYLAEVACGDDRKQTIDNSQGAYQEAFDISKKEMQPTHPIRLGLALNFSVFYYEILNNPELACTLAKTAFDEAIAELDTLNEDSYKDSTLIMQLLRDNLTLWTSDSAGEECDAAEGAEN
row,Substance,cross-linked residues
1,"RPL23A, P62750",K30 - K68
2,"RPS10, P46783",K107 - K299
3,"RPS3, P23396",K108 - K236
4,"RPS15, P62841",K58 - K327
5,"RPS28, P62857",K16 - K140
6,"RPL34, P49207",K115 - K37

# Biological target: YWHAE (UniProt P62258)
# Experiment: cross-linking mass spectrometry
# Settings: TSTO, in cells
# YWHAE, sequence (P62258 whole entry): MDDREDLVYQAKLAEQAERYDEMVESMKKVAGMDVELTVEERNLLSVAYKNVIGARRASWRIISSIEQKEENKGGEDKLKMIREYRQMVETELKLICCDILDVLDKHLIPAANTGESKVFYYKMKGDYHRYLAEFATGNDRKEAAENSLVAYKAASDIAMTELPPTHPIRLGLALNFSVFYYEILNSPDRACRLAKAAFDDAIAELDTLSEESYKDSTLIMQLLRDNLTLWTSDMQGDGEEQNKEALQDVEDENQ
row,Substance,cross-linked residues
1,"YWHAQ, P27348",K68 - K12
2,"YWHAB, P31946",K70 - K12
3,"YWHAG, P61981",K69 - K12
